Measurements taken from the supplement of paper PMC10849652.
About 7,900 targets were measured; listed, in parts, are those with a hit and a random draw of the rest. About 0.6% of all pairs of compound and target were hits.

How the values were obtained:
Assay in all cases: log2 fold change, soluble protein after heating vs DMSO (PISA); higher = thermal stabilisation; K562 cells, 10 uM, 30 min; active = over 0.2 and 3.5 SD of the protein, either way, in both replicates (recomputed)
saracatinib = compound: CN1CCN(CCOc2cc(OC3CCOCC3)c3c(Nc4c(Cl)ccc5c4OCO5)ncnc3c2)CC1 [saracatinib]
Summary of the method: (§1)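 Thermal stability values are relative to control samples and come from duplicates. They are expressed as log2 fold changes. For measurement, K562 cells (2×10^6 cells/mL) received 10 μM compound for 30 min, and aliquots were heated for 3 min over 48°C-58°C, pooled, and extracted at 4°C in PBS with 0.5% NP-40. Soluble protein, the supernatant after 21,000xg for 90 min, was quantified by TMTpro 16plex LC-MS/MS with equalised channel sums.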

sotrastaurin = compound: CN1CCN(c2nc(C3=C(c4c[nH]c5ccccc45)C(=O)NC3=O)c3ccccc3n2)CC1 [sotrastaurin]
Summary of the method: as §1

alvocidib = compound: CN1CC[C@H](c2c(O)cc(O)c3c(=O)cc(-c4ccccc4Cl)oc23)[C@H](O)C1 [alvocidib]
Summary of the method: as §1

Tubastatin A = compound: CN1CCc2c(c3ccccc3n2Cc2ccc(C(=O)NO)cc2)C1 [Tubastatin A]
Summary of the method: as §1

[1] = compound: CNC(=O)C1=CC=CC=C1NC2=NC(=NC=C2Cl)NC3=C(C=C(C=C3)N4CCOCC4)OC
Summary of the method: as §1

rucaparib = compound: CNCc1ccc(-c2[nH]c3cc(F)cc4c3c2CCNC4=O)cc1 [rucaparib]
Summary of the method: as §1

[2] = compound: CNc1nc(-c2ccc3c(N)n[nH]c3c2)cc(N2C[C@@H](C(=O)NC3CCCCC3)CC[C@H]2C)n1
Summary of the method: as §1

encorafenib = compound: COC(=O)N[C@@H](C)CNc1nccc(-c2cn(C(C)C)nc2-c2cc(Cl)cc(NS(C)(=O)=O)c2F)n1 [encorafenib]
Summary of the method: as §1

defactinib = compound: CNC(=O)c1ccc(Nc2ncc(C(F)(F)F)c(NCc3nccnc3N(C)S(C)(=O)=O)n2)cc1 [defactinib]
Summary of the method: as §1

[3] = compound: COC(=O)[C@H](CCSC)NC(=O)C1=C(C=C(C=C1)NC[C@H](CS)N)C2=CC=CC=C2
Summary of the method: as §1

Measured: log2 fold change

MELK (UniProt Q14680)
inactive: saracatinib -0.005 | sotrastaurin 0.166 | alvocidib 0.011 | Tubastatin A 0.074 | [1] -0.347 | rucaparib 0.125 | [2] 0.196 | encorafenib 0.06

MAPRE3 (UniProt Q9UPY8)
Sequence of UniProt Q9UPY8 (Q9UPY8 whole entry, looked up): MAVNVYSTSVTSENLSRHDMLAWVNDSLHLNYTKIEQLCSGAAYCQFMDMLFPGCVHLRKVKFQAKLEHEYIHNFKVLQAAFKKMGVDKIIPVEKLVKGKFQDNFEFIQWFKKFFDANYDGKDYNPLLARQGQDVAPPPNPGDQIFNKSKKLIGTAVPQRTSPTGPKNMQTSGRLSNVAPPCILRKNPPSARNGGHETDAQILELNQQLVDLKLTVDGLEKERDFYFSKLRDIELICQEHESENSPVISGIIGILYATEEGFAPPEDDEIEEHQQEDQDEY
inactive: saracatinib -0.029 | sotrastaurin -0.016 | alvocidib -0.091 | Tubastatin A -0.067 | [1] 0.025 | defactinib -0.031 | rucaparib 0.02 | [2] -0.016 | encorafenib 0.017 | [3] 0.027

LAMP2 isoform 2 (UniProt P13473)
Sequence of UniProt P13473 (P13473 whole entry, looked up): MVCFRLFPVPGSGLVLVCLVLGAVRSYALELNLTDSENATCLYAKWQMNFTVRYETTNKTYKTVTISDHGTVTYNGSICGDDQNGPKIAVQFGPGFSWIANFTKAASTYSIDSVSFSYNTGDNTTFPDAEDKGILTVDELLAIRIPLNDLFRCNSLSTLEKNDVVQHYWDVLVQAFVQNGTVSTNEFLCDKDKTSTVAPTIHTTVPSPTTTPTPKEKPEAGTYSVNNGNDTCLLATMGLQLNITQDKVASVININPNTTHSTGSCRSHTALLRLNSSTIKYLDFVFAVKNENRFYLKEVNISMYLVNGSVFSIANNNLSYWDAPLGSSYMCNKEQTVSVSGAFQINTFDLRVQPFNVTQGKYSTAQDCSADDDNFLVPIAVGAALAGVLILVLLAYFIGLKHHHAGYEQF
inactive: saracatinib 0.24 | alvocidib -0.026 | Tubastatin A 0.021 | [1] 0.027 | defactinib 0.078 | rucaparib 0.024 | [2] -0.192 | encorafenib 0.043 | [3] -0.017

IRF3 (UniProt Q14653)
Sequence of UniProt Q14653 (Q14653 whole entry, looked up): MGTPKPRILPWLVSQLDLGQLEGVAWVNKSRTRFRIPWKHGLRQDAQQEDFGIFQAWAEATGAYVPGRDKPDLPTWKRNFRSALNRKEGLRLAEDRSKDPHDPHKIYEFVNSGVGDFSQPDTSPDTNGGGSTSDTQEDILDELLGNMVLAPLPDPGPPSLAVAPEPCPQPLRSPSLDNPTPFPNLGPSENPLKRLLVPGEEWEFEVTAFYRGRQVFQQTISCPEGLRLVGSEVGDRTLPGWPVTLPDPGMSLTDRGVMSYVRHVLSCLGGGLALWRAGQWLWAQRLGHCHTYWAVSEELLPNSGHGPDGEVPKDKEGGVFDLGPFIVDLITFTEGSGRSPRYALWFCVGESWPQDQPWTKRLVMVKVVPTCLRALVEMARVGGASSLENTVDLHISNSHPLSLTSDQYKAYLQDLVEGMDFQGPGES
inactive: saracatinib 0.061 | sotrastaurin -0.043 | alvocidib -0.07 | Tubastatin A 0 | [1] 0.006 | defactinib -0.062 | rucaparib -0.057 | [2] -0.01 | encorafenib 0.014 | [3] -0.014

MCCC2 (UniProt Q9HCC0)
Sequence of UniProt Q9HCC0 (Q9HCC0 whole entry, looked up): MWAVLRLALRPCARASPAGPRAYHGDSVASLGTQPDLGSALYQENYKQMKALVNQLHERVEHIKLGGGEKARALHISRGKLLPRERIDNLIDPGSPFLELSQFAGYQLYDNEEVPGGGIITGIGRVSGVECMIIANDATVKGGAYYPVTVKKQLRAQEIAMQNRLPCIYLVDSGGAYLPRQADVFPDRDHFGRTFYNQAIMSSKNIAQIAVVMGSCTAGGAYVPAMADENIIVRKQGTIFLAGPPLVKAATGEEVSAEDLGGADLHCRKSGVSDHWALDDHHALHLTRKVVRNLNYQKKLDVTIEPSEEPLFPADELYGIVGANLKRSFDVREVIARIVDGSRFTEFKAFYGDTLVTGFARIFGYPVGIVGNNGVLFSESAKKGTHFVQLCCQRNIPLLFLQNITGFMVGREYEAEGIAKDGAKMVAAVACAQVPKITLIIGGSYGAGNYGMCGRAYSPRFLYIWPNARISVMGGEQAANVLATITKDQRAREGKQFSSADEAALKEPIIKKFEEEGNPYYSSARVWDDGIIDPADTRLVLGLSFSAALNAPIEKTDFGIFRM
active: [1] -0.274
inactive: saracatinib 0.033 | sotrastaurin 0.018 | alvocidib 0 | Tubastatin A 0.004 | defactinib 0.008 | rucaparib 0.012 | [2] -0.05 | encorafenib -0.033 | [3] -0.003

MAP3K20 (UniProt Q9NYL2)
Sequence of UniProt Q9NYL2 (Q9NYL2 whole entry, looked up): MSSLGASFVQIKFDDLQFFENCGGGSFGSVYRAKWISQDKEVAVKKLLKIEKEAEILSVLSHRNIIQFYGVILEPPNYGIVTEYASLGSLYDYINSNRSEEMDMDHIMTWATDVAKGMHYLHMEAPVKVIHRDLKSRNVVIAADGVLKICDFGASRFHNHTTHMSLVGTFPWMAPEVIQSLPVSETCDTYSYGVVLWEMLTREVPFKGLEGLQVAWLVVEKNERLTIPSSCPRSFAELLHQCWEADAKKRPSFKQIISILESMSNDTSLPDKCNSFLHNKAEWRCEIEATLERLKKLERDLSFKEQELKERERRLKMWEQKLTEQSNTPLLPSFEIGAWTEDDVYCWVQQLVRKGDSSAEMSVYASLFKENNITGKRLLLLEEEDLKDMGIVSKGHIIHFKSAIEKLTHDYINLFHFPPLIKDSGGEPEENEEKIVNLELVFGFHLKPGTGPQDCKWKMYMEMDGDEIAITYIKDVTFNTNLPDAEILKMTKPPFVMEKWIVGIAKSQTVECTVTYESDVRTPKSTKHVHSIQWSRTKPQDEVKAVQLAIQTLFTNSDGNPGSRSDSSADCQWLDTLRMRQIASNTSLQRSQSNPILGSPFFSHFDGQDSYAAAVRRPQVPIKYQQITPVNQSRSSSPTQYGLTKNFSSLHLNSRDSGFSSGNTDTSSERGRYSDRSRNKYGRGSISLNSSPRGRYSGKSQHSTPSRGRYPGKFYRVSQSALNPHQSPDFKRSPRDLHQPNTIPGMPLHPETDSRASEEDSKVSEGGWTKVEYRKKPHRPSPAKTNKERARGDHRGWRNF
inactive: saracatinib -0.106 | sotrastaurin 0.055 | alvocidib 0.065 | Tubastatin A 0.004 | [1] 0.054 | defactinib -0.018 | rucaparib 0.002 | [2] 0.01 | encorafenib 0.02 | [3] -0.034

INTS5 (UniProt Q6P9B9)
Sequence of UniProt Q6P9B9 (Q6P9B9 whole entry, looked up): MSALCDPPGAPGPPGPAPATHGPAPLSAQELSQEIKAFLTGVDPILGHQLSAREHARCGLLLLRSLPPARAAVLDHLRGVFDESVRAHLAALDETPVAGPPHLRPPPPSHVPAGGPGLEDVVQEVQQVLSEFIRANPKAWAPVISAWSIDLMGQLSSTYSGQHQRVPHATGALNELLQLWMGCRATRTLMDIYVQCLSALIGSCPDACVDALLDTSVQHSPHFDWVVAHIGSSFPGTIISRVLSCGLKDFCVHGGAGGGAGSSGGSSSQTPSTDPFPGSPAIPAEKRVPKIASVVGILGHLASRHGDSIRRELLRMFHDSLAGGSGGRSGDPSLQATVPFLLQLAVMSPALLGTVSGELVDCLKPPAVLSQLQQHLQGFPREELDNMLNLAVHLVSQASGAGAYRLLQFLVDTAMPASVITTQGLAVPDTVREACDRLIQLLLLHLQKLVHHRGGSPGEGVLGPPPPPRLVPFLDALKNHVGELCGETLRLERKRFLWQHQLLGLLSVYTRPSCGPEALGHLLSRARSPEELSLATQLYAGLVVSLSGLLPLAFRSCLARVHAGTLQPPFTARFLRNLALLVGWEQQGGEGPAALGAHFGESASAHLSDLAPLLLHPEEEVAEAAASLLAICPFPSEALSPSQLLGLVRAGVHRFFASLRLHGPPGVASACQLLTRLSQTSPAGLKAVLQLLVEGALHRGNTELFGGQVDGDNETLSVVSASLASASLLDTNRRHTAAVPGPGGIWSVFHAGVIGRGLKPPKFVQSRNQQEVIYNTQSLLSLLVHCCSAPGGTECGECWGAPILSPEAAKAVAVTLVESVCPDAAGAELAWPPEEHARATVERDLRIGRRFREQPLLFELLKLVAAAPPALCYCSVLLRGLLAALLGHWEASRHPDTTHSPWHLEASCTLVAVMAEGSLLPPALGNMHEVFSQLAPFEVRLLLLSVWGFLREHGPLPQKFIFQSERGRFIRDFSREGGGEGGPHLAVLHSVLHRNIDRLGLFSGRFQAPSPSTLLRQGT
inactive: saracatinib -0.051 | sotrastaurin -0.06 | Tubastatin A -0.133 | [1] -0.086 | defactinib -0.058 | [2] 0.044 | [3] 0

MFSD12 isoform 3 (UniProt Q6NUT3)
inactive: saracatinib -0.154 | sotrastaurin -0.172 | alvocidib -0.04 | Tubastatin A 0.031 | [1] 0.042 | rucaparib -0.14 | [2] -0.144 | encorafenib 0.196

KXD1 (UniProt Q9BQD3)
inactive: saracatinib -0.097 | alvocidib -0.105 | Tubastatin A -0.01 | [1] 0.008 | defactinib -0.03 | rucaparib -0.051 | [2] -0.07 | encorafenib 0.018 | [3] 0.017

ITGA2B (UniProt P08514)
inactive: saracatinib 0.025 | sotrastaurin -0.03 | alvocidib 0.111 | Tubastatin A -0.043 | [1] 0.037 | defactinib 0.059 | [2] -0.036 | [3] 0.058

MED7 (UniProt O43513)
inactive: saracatinib -0.026 | sotrastaurin 0.151 | alvocidib -0.072 | Tubastatin A -0.145 | [1] -0.056 | defactinib -0.015 | [2] -0.006 | [3] 0.012

MED8 isoform 2 (UniProt Q96G25)
Sequence of UniProt Q96G25 (Q96G25 whole entry, looked up): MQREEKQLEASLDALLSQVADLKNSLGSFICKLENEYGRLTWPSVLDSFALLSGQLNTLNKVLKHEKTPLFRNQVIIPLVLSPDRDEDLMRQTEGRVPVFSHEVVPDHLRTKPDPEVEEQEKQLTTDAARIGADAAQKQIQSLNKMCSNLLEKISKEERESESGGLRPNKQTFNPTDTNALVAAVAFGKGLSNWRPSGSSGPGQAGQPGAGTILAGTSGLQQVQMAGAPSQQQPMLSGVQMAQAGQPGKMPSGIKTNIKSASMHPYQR
inactive: saracatinib 0.003 | sotrastaurin 0.044 | alvocidib 0.007 | [1] 0.039 | defactinib -0.031 | rucaparib 0.04 | [2] -0.131 | encorafenib -0.024 | [3] 0.141

MCM10 (UniProt Q7L590)
inactive: sotrastaurin -0.09 | Tubastatin A -0.017 | [1] 0.014 | defactinib 0.018 | rucaparib -0.021 | encorafenib -0.049 | [3] -0.007

IKZF1 (UniProt R9R4D9)
inactive: saracatinib 0.019 | alvocidib 0.155 | Tubastatin A -0.158 | [2] -0.038

KIF21A (UniProt H0YI78)
inactive: [1] -0.012

MAP4 isoform 5 (UniProt P27816)
Sequence of UniProt P27816 (P27816 whole entry, looked up): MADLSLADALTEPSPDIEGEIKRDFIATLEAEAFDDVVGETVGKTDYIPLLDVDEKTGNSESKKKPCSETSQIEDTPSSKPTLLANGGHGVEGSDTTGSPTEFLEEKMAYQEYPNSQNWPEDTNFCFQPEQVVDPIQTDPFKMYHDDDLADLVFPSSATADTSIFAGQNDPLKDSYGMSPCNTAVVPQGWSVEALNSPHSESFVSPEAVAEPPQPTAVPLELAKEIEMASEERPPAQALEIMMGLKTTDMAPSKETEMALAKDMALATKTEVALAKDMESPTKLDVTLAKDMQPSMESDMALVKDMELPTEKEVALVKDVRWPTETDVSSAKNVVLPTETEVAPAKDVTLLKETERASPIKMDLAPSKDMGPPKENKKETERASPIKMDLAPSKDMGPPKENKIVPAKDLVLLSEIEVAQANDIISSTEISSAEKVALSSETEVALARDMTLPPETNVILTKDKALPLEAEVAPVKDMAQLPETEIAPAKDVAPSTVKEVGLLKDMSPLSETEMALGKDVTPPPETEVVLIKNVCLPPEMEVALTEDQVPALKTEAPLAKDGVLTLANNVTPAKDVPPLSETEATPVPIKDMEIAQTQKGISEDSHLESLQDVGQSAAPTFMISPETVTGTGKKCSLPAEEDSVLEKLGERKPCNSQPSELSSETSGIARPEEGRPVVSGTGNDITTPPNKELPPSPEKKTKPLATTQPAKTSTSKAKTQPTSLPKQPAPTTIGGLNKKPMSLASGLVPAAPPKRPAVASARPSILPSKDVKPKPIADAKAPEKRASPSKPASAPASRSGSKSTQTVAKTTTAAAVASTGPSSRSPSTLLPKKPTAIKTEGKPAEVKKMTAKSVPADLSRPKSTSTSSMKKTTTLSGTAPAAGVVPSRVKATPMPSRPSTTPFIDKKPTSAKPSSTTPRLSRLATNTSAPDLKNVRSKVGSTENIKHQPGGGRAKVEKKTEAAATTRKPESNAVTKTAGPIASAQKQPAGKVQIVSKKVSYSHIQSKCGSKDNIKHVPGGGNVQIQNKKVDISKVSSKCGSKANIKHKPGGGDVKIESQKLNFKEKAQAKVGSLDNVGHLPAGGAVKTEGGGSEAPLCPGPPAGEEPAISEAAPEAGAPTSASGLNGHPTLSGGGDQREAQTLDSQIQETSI
inactive: sotrastaurin -0.16 | [1] 0.13 | rucaparib 0.046 | encorafenib 0.094

KMT5A (UniProt Q9NQR1)
inactive: sotrastaurin -0.18

LRRCC1 (UniProt Q9C099)
inactive: saracatinib 0 | Tubastatin A 0.292 | [2] 0.06

KIZ (UniProt Q2M2Z5)
inactive: alvocidib -0.076 | rucaparib -0.027 | encorafenib -0.038

ITPRID2 (UniProt P28290)
inactive: [1] -0.299 | defactinib -0.158 | rucaparib -0.019 | encorafenib -0.087 | [3] 0.059
